LMP1 NFkB inh: inhibitors of Epstein-Barr LMP1-induced NF-kappaB reporter; LMP1-induced NF-kappaB luciferase reporter cells, luminescence; AID 504558; inhibition, % at 12.5 µM; hit rate 0.69% among 350,000; in the data active means inhibition above about 41%; inconclusive means no clear call, values can overlap the other calls
esBAF inh: blocks esBAF chromatin remodeling in mouse ES cells. hit rate 2% among 350,000. AID 602393. reporter increase, % at 12.5 µM. Bmi1-luciferase knock-in reporter, 24 h; 100% = twice the neutral-well signal; in the data active means activation above about 40%; inconclusive means no clear call, values can overlap the other calls;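 further: a rise in the Bmi1 reporter signal indicates esBAF inhibition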
Wnt act: activators of Wnt/beta-catenin signaling; Wnt/beta-catenin reporter cell assay, activator, plate reader; activation, % at 9.35 µM; hit rate 1.2% among 300,000; in the data active means activation above about 30%, passing the limit was not always enough; inconclusive means no clear call, values can overlap the other calls
C2C12 statin: suppression of simvastatin myotoxicity; C2C12 myotubes + simvastatin, ATP luminescence, 48 h; scaled: DMSO 0, geranylgeraniol control 100; rescue of ATP level, % at 7.49 µM; hit rate 0.78% among 330,000;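 active means mean ATP rescue above about 67%, or every replicate alone reaching that limit, limit read from the data, passing the limit was not always enough; inconclusive means no clear call, values can overlap the other calls; inactive means mean under the limit and some replicate under it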;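 further: myotubes were challenged with 10 µM simvastatin during compound exposure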
TRPM1 prom inh: reduces MITF-dependent TRPM1 promoter luciferase signal. SK-MEL-5 TRPM1 promoter luciferase, 24 h. inhibition, % at 12.5 µM. hit rate 0.83% among 330,000. AID 488899;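 active means mean inhibition across replicates of 60% or more, whatever share of single replicates reaches that level; inconclusive means some that reach 60%, reason not given; inactive means mean inhibition across replicates below 60%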
MITF act: activators of MITF-driven TRPM1 promoter activity in SK-MEL-5 cells; activation, % at 12.5 µM; hit rate 0.75% among 300,000; AID 588334; SK-MEL-5 TRPM1-promoter luciferase, 24 h; % of positive control, neutral wells = 0;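 active means mean activation of at least 80% with every replicate also reaching 80%; inconclusive means mean reaches 80% but some replicate falls short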
Of the large screens only hits and unclear results are named; the others gave an inactive call. Rows were chosen to be rich in hits. Some 4% of all compounds tested hit in one or more screens of this group.

Cc1ccc(/C=C/C(=O)Nc2ncc(C)s2)o1	MITF act 101 (no result: esBAF inh, C2C12 statin)
Cc1cccc(N(O)C(=O)Nc2cccc(Cl)c2)c1	esBAF inh 51 (no result: MITF act)
Cc1ccccc1-n1c(C)nnc1SCc1nc2ccccc2s1	esBAF inh 69
N/N=C(/Cc1nc2ccccc2[nH]1)c1ccc([N+](=O)[O-])cc1	Wnt act 38.4 (no result: esBAF inh, C2C12 statin)
c1ccc(-c2csc3ncnc(NCC4COc5ccccc5O4)c23)cc1 (stereo not given)	none (no result: esBAF inh, C2C12 statin)
O=C(COc1ccccc1Cl)NCCCNC(=O)c1ccccn1	none
O=C(Nc1ccc(NC(=O)c2ccccc2F)cc1)c1cccs1	esBAF inh 74, Wnt act 37, MITF act 137
COc1ccc(Cc2c(-c3ccc(C#N)cc3)nc3c4ccccc4ccn23)c(C)c1	none (no result: LMP1 NFkB inh, esBAF inh, C2C12 statin, TRPM1 prom inh, MITF act)
O=C1C2C3C=CC(C3)C2C(=O)N1c1ccncc1 (stereo not given)	none (no result: Wnt act)
C/C(=N\NC(=O)COc1ccc(C(C)(C)C)cc1)c1ccc(-n2ccnc2)cc1	esBAF inh 48 (no result: Wnt act)
Cc1nc2cc(NC(=O)c3ccc(Br)s3)ccc2s1	esBAF inh 70
COCCCn1c(SCC(=O)OC2CCCCC2)nnc1-c1ccco1	none (no result: esBAF inh, C2C12 statin)
CCOC(=O)C(C)Sc1nc(N2CCOCC2)c2c(c1C#N)CC(C)(C)OC2 (stereo not given)	none (no result: LMP1 NFkB inh, esBAF inh, C2C12 statin, TRPM1 prom inh, MITF act)
C/C(CCc1oc2ccc(Br)cc2c1-c1ccc(C)o1)=N/O	none (no result: Wnt act)
CCc1nc2sc3c(c2c(=O)o1)CCCC3	none (no result: Wnt act)
Cc1nccn1Cc1cccc2ccccc12	none (no result: esBAF inh, C2C12 statin)
COc1cc2ccccc2cc1C(=O)Nc1ccc(C)cn1	esBAF inh inconclusive, Wnt act 35
O=C1C(Cl)=C(NCc2cccnc2)C(=O)c2ccccc21	TRPM1 prom inh 98
O=C(O)c1ccc(C(=O)Nc2ccc(F)cc2)cc1	TRPM1 prom inh 105.7
COCc1cn(CC[C@@H]2CC[C@H](NC(=O)Nc3ccccc3)[C@@H](CO)O2)nn1	none (no result: LMP1 NFkB inh, Wnt act, TRPM1 prom inh, MITF act)
COc1ccc(CCNS(=O)(=O)c2c(C)[nH]c(C)c2C(=O)N2CCCCC2)cc1OC	none
CC(=O)c1ccc(OCc2cc(C(=O)N(C)C(C)c3nccs3)no2)cc1 (stereo not given)	esBAF inh 54
CCS(=O)(=O)Nc1ccc2c(c1)C(=O)N(C)[C@@H]1CC[C@@H](CC(=O)NCCOC)O[C@@H]1CO2	none (no result: LMP1 NFkB inh, Wnt act, TRPM1 prom inh, MITF act)
O=C(O)C(=O)/C(=C\c1ccsc1)c1ccc2ccccc2n1	esBAF inh 55.7
NC(N)=NS(=O)(=O)c1ccc(NC(=S)NC(=O)/C=C/c2ccccc2)cc1	none (no result: MITF act)
O=C(CSc1nnc(-c2cccc(F)c2)o1)N1CCCC1	esBAF inh 44.0
Cc1cc2c(N=O)c(NO)ccc2[nH]1	C2C12 statin 80 (no result: Wnt act)
Cc1cc(C)nc(NN=C2CCCC2)n1	none (no result: esBAF inh, Wnt act, C2C12 statin)
Cc1cc(C)nc(NS(=O)(=O)c2ccc(NC(=O)CSc3nc(-c4ccccc4)c(C#N)c(=O)[nH]3)cc2)n1	none (no result: esBAF inh, C2C12 statin)
CCCNc1ccc(C(=O)OCC)cc1[N+](=O)[O-]	esBAF inh 52
COc1ccc(S(=O)(=O)Nc2ccc3c(c2)C(=O)N([C@H](C)CO)C[C@H](C)[C@H](CN(C)S(=O)(=O)c2cccs2)OCCCC[C@H](C)O3)cc1	C2C12 statin 97 (no result: LMP1 NFkB inh, Wnt act, TRPM1 prom inh, MITF act)
c1ccc(-n2ncc3c(NCCN4CCCCC4)ncnc32)cc1	none (no result: Wnt act)
Cc1cccc(NC(=O)CSc2nnc(-c3ccccc3C)o2)c1	esBAF inh 44 (no result: Wnt act)
CC(C)C(=O)Nc1cc(S(=O)(=O)N2CCOCC2)ccc1N1CCCCC1	C2C12 statin 108 (no result: esBAF inh)
COc1cccc(-c2nnc(N(C)C(=O)C3CCOC3)s2)c1 (stereo not given)	C2C12 statin 97
CC12CCC3c4ccc(OCC(=O)O)cc4CCC3C1CCC2=O (stereo not given)	none
COc1ccc(S(=O)(=O)Nc2ccc3c(c2)C(=O)N([C@@H](C)CO)C[C@H](C)[C@@H](CN(C)S(=O)(=O)c2cccs2)OCCCC[C@@H](C)O3)cc1	C2C12 statin 79 (no result: LMP1 NFkB inh, Wnt act, TRPM1 prom inh, MITF act)
O=C(c1ccc(S(=O)(=O)Cc2ccccc2Cl)c([N+](=O)[O-])c1)N1CCN(c2ccccn2)CC1	TRPM1 prom inh 74
COc1ccc(CCn2c(C)cc(C(=O)CN3C(=O)C(=O)N(Cc4ccco4)C3=O)c2C)cc1	none
c1ccc(-c2nc3nonc3nc2-c2ccccc2)cc1	TRPM1 prom inh 62 (no result: MITF act)
CCCCNc1c(-c2ccc(SC3CCCCC3)cc2)nc2ccccn12	Wnt act 37
Cc1cc2cc(CCNC(=O)c3cccs3)c(=O)[nH]c2cc1C	esBAF inh 82, Wnt act inconclusive (no result: TRPM1 prom inh, MITF act)
CN(C)S(=O)(=O)Oc1cccc(C(=O)Nc2ccc(Cl)cc2)c1	none
O=C1/C(=C/c2cccs2)SC(=S)N1c1ccccc1	none
Cc1nc(C)c(-c2csc(Nc3ccc(O)c(C(=O)O)c3)n2)s1	none
O=C(/C=C/c1ccccc1)Nc1scc(-c2ccccc2)c1C(=O)O	none (no result: esBAF inh, C2C12 statin)
Cc1cc(Cl)c(OCCOCCN2CCCCC2)c(Br)c1	none
CC(C)CN(C(=O)COC(=O)c1ccc([N+](=O)[O-])s1)c1c(N)n(Cc2ccccc2)c(=O)[nH]c1=O	TRPM1 prom inh 60
C[C@H]1CN([C@@H](C)CO)C(=O)c2cc(NC(=O)CCN3CCOCC3)ccc2O[C@@H]1CN(C)C(=O)Nc1ccc2c(c1)OCO2	none (no result: LMP1 NFkB inh, Wnt act, TRPM1 prom inh, MITF act)
Cc1nc2scc(-c3cccs3)c2c(=O)o1	none (no result: esBAF inh, Wnt act, C2C12 statin)
Nc1[nH]c(C(=O)c2ccc(Br)cc2)c(-c2ccc(Cl)cc2)c1C(=O)NCCc1c[nH]c2ccccc12	none (no result: LMP1 NFkB inh, esBAF inh, C2C12 statin, TRPM1 prom inh, MITF act)
CC(/C=C/c1ccccc1)=N\NC(N)=S	esBAF inh 50.1 (no result: MITF act)
O=C1c2ccccc2C(=O)C1c1ccc(O)cc1	esBAF inh 59.2, Wnt act inconclusive
CN1CCN(S(=O)(=O)c2ccc(Sc3nnnn3-c3ccccc3)c([N+](=O)[O-])c2)CC1	TRPM1 prom inh 88 (no result: esBAF inh, C2C12 statin)
O=C(Nc1nc(-c2ccc(Cl)s2)cs1)c1ccco1	none (no result: esBAF inh, C2C12 statin)
COc1ccccc1NC(=O)c1c(N=Cc2c(O)ccc3ccccc23)cnn1C	none (no result: esBAF inh, C2C12 statin)
CN(C)CC1CCC/C(=C\c2ccc(OC(=O)c3ccc(Cl)cc3)cc2)C1=O (stereo not given)	TRPM1 prom inh 92 (no result: esBAF inh, C2C12 statin)
Cc1nn(-c2ncc(C(F)(F)F)cc2Cl)c(=O)n1-c1cccc(F)c1	none
Cc1ccc(CN2CCC(C(=O)NCCC(C)C)CC2)o1	C2C12 statin 108.9
O=[N+]([O-])c1ccc(N/N=C/c2sc(N3CCOCC3)nc2-c2ccccc2)c(S(=O)(=O)Nc2ccc(Cl)cc2)c1	LMP1 NFkB inh 55, TRPM1 prom inh 72 (no result: esBAF inh, C2C12 statin)
O=C(Nc1ccccc1Cl)OC1CCCCC1	esBAF inh 56.1
Clc1ccc(-c2nnc(-c3ccco3)o2)cc1	esBAF inh 59.6, Wnt act 38.5
Nc1ccccc1NC(=O)c1ccccc1	LMP1 NFkB inh 44.4
CCOc1cc(/C=N/Nc2nncc(-c3ccccc3)n2)ccc1O	none

Screens deposited in PubChem by Broad Institute.
